The results in this text go back to PubChem BioAssay (NCATS).

Inconclusive results are not listed. Unmarked numbers belong to inactive results. Calls of active or inactive are those of the source. The call rests on the fitted dose curve; in most records, active means well fitted cell-killing curve with a large enough effect; inconclusive means small, poorly fitted or top-dose-only effect; inactive means no such curve, though single readings can be large or run the other way.
On the % scale 0 is the no-effect control and ±100 the full control effect; potency means the concentration at half of the fitted maximal effect.

The first experiment in a line: qHTS of pediatric cancer cell lines to identify multiple opportunities for drug repurposing: Primary screen for Saos-2 cells (AID 1347097). Further: nearly all actives have a fitted effect of over 40% in size. The following applies: Saos-2 viability, CellTiter-Glo ATP luminescence, 48 h; series mostly up to 46 µM; activity change, negative = cytotoxic: at the top concentration. The essentials: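 ATP-based luminescence (CellTiter-Glo) quantifies viability after a 48-hour exposure. Compounds are dosed across 8 or 11 final concentrations; DMSO and 2.3 µM bortezomib serve as controls.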
Turning to `CC(=O)O[C@]1(C(C)=O)CC[C@H]2[C@@H]3C=C(C)C4=CC(=O)CC[C@]4(C)[C@@H]3CC[C@@]21C`, the Potency is 11.8 µM (active).
`Cn1cc(-c2cnn3c(N)c(Br)c([C@H]4CCCNC4)nc23)cn1`: the Potency is 1.48 µM (active).
In the case of `CN(CC(=O)N(Cc1ccc(C2CCCCC2)cc1)c1ccc(C(=O)O)c(O)c1)S(=O)(=O)c1c(F)c(F)c(F)c(F)c1F`, the Potency is 16.6 µM (active).
In the case of `O=C1CSC(=O)N1C(CCc1ccncc1)COc1ccc(-c2cccc([N+](=O)[O-])c2)cc1` (stereo unspecified), the “activity change, negative = cytotoxic” value was 19.4%.
With `C=CC(=O)N1CCc2ccc(-n3c(=O)ccc4cnc5ccc(-c6cnn(C)c6)cc5c43)cc21`, the Potency was 2.96 µM (active).
`CC(C)c1cnn2c(NCc3ccccc3)cc(NCCCCCCN)nc12`: the Potency is 23.5 µM (active).
On to `O=C(O)CCCCCC(=O)NN=C1CCCC1`, for which the “activity change, negative = cytotoxic” value was -6.93%.
Consider `C#C[C@]1(O)CC[C@@H]2[C@@H]3CCc4cc(O)ccc4[C@H]3CC[C@@]21C`, for which the Potency was 18.7 µM (active).
In the case of `CCOC(=O)N1CCN([N+]([O-])=NOc2ccc([N+](=O)[O-])cc2[N+](=O)[O-])CC1`, the Potency is 18.7 µM (active).
For the compound `C=Cc1c(C)c2cc3nc(cc4[nH]c(cc5nc(cc1[nH]2)C(C)=C5CCC(=O)O)c(CCC(=O)OC)c4C)[C@@]1(C)C3=CC=C(C(=O)OC)[C@H]1C(=O)OC`, the Potency is 4.69 µM (active).
With `Cc1cnn(C)c1C(=O)Nc1cc(Nc2ccc3c(C=Cc4ccccn4)n[nH]c3c2)ccc1F`, the Potency is 20.9 µM (active).
Take `Cc1cncc2cccc(S(=O)(=O)N3CCCN(C(=O)CN)C[C@@H]3C)c12`: the Potency is 2.35 µM (active).
With `C[C@@H](NCc1cc2ccccc2[nH]1)c1cccc2ccccc12`, the “activity change, negative = cytotoxic” value was -16.3%.
As to `Cc1cn([C@@H]2O[C@H](CO)[C@@H](O)[C@H]2F)c(=O)[nH]c1=O`, the “activity change, negative = cytotoxic” value was 23.5%.
`C=C[C@@H]1CN2CCC1C[C@H]2[C@H](O)c1ccnc2ccc(OC)cc12` (stereo partly specified): the “activity change, negative = cytotoxic” value was -3.73%.
On to `C[C@]12CCC(=O)C=C1[C@@H]1CC1[C@H]1[C@H]3[C@@H]4C[C@H]4[C@@]4(CCC(=O)O4)[C@@]3(C)CC[C@H]12` (stereo partly specified), for which the “activity change, negative = cytotoxic” value is -3.8%.
`CCCNC(=O)[C@H]1O[C@H]1C(=O)N[C@H](C(=O)N1CCC[C@@H]1C(=O)OC)C(C)CC` (stereo partly specified): the Potency is 2.96 µM (active).
Turning to `CCN(CC)Cc1ccc2cc(COC(=O)Nc3ccc(C(=O)NO)cc3)ccc2c1`, the Potency is 0.935 µM (active).
As for `COc1cc(OC)c(NC(=O)Nc2cc(C)on2)cc1Cl`, the “activity change, negative = cytotoxic” value is -18.1%.
In the case of `COc1cc(C[C@@H](CO)[C@H](CO)Cc2ccc(O)c(OC)c2)ccc1O`, the Potency is 5.9 µM (active).
For `CCCCCCCCCCCCc1ccc(S(=O)(=O)Nc2nncs2)cc1`, the Potency was 18.7 µM (active).
Same read-out and setting: in the case of `Cn1cc(C2=C(c3c4n(c5ccccc35)CCC(CN)C4)C(=O)NC2=O)c2ccccc21` (stereo unspecified) it was 18.7 µM (active); in that of `C#Cc1cccc(Nc2ncnc3cc(OCCOC)c(OCCO)cc23)c1`, 5.9 µM (active).
Take `N=c1ccn2c(n1)O[C@H]1[C@@H](O)[C@@H](CO)O[C@H]12`: the “activity change, negative = cytotoxic” value is -6.69%.
`CCOC(=O)C=C[C@H](C[C@@H]1CCNC1=O)NC(=O)[C@@H](CC(=O)[C@@H](NC(=O)c1cc(C)on1)C(C)C)Cc1ccc(F)cc1`: the “activity change, negative = cytotoxic” value was 35.4%.
With `Oc1cc2c(cc1O)C1c3ccc(O)c(O)c3OCC1(O)C2` (stereo unspecified), the “activity change, negative = cytotoxic” value is 16%.
`CN(C)c1ccc2cc(C(=O)N[C@@H](CCCN=C(N)CCl)C(=O)NCc3ccccc3)ccc2c1`: the Potency was 14.8 µM (active).
Turning to `CCCc1nc(C(C)(C)O)c(C(=O)O)n1Cc1ccc(-c2ccccc2-c2nn[nH]n2)cc1`, the “activity change, negative = cytotoxic” value is 19.8%.
For the compound `C[C@H](O)[C@@H]1C(=O)N2C(C(=O)O)=C(S[C@@H]3CN[C@H](CNS(N)(=O)=O)C3)[C@@H](C)[C@@H]12`, the “activity change, negative = cytotoxic” value was 19.5%.

The nature of a further experiment: qHTS of pediatric cancer cell lines to identify multiple opportunities for drug repurposing: Primary screen for SK-N-SH cells (AID 1347098). Further: nearly all actives have a fitted effect of over 65% in size.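 On activity change, negative = cytotoxic: DMSO served as neutral control and bortezomib at 2.3 µM as positive control.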 The following applies: SK-N-SH viability, CellTiter-Glo luminescence, 48 h; series mostly up to 57 µM; activity change, negative = cytotoxic: at the top concentration. The essentials:
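Cells (500-1,000/well) rested 5 h, then received compounds for 48 h; metabolically active cells were measured by CellTiter-Glo luminescence. Final concentrations spanned up to 46 µM (MIPE, 11-point) or 0.59 nM-46 µM (NPC, 8-point) in primary screens, 11-point in follow-ups.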
As for `CC(=O)O[C@]1(C(C)=O)CC[C@H]2[C@@H]3C=C(C)C4=CC(=O)CC[C@]4(C)[C@@H]3CC[C@@]21C`, the Potency was 3.04 µM (active).
In the case of `Cn1cc(-c2cnn3c(N)c(Br)c([C@H]4CCCNC4)nc23)cn1`, the Potency is 17.1 µM (active).
Still for that read-out and setting: in the case of `N#Cc1c(C2CCNCC2)cc(-c2c(O)cccc2OCC2CC2)nc1N` it was 21.5 µM (active).
Consider `CN(CC(=O)N(Cc1ccc(C2CCCCC2)cc1)c1ccc(C(=O)O)c(O)c1)S(=O)(=O)c1c(F)c(F)c(F)c(F)c1F`, for which the Potency was 21.5 µM (active).
As for `O=C1CSC(=O)N1C(CCc1ccncc1)COc1ccc(-c2cccc([N+](=O)[O-])c2)cc1` (stereo unspecified), the Potency was 4.82 µM (active).
The same measure, in the same setting: in the case of `C=CC(=O)N1CCc2ccc(-n3c(=O)ccc4cnc5ccc(-c6cnn(C)c6)cc5c43)cc21` it was 8.57 µM (active).
`C#C[C@]1(O)CC[C@@H]2[C@@H]3CCc4cc(O)ccc4[C@H]3CC[C@@]21C`: the Potency was 24.1 µM (active).
The same measure, in the same setting: in the case of `CCOC(=O)N1CCN([N+]([O-])=NOc2ccc([N+](=O)[O-])cc2[N+](=O)[O-])CC1` it was 27.1 µM (active); in that of `C=Cc1c(C)c2cc3nc(cc4[nH]c(cc5nc(cc1[nH]2)C(C)=C5CCC(=O)O)c(CCC(=O)OC)c4C)[C@@]1(C)C3=CC=C(C(=O)OC)[C@H]1C(=O)OC`, 0.121 µM (active).
As for `N#CC(=C(O)c1ccc(Cl)cc1Cl)c1nc2cc(Cl)ccc2c(=O)[nH]1`, the “activity change, negative = cytotoxic” value was 21.7%.
Still for that read-out and setting: in the case of `C[C@@H](NCc1cc2ccccc2[nH]1)c1cccc2ccccc12` it was 5.17%.
Same read-out and setting: in the case of `Cc1cn([C@@H]2O[C@H](CO)[C@@H](O)[C@H]2F)c(=O)[nH]c1=O` it was 9.34%; in that of `C=C[C@@H]1CN2CCC1C[C@H]2[C@H](O)c1ccnc2ccc(OC)cc12` (stereo partly specified), 10%; in that of `C[C@]12CCC(=O)C=C1[C@@H]1CC1[C@H]1[C@H]3[C@@H]4C[C@H]4[C@@]4(CCC(=O)O4)[C@@]3(C)CC[C@H]12` (stereo partly specified), 7.55%.
Take `CCN(CC)Cc1ccc2cc(COC(=O)Nc3ccc(C(=O)NO)cc3)ccc2c1`: the Potency was 1.52 µM (active).
For the compound `COc1cc(OC)c(NC(=O)Nc2cc(C)on2)cc1Cl`, the “activity change, negative = cytotoxic” value was -9.15%.
`N#CC(=C(N)Sc1ccc(N)cc1)c1ccccc1C(F)(F)F`: the Potency is 4.82 µM (active).
`COc1cc(C[C@@H](CO)[C@H](CO)Cc2ccc(O)c(OC)c2)ccc1O`: the Potency is 1.71 µM (active).
In the case of `Cn1cc(C2=C(c3c4n(c5ccccc35)CCC(CN)C4)C(=O)NC2=O)c2ccccc21` (stereo unspecified), the Potency was 24.1 µM (active).
As for `C#Cc1cccc(Nc2ncnc3cc(OCCOC)c(OCCO)cc23)c1`, the Potency was 3.83 µM (active).
With `CCOC(=O)C=C[C@H](C[C@@H]1CCNC1=O)NC(=O)[C@@H](CC(=O)[C@@H](NC(=O)c1cc(C)on1)C(C)C)Cc1ccc(F)cc1`, the “activity change, negative = cytotoxic” value was 16.2%.
Turning to `CN(C)CCN1C(=O)c2cccc3cc(N)cc(c23)C1=O`, the Potency was 21.5 µM (active).
Take `NC(=O)c1ncn([C@@H]2O[C@H](CO)[C@@H](O)[C@@H]2O)c1N`: the “activity change, negative = cytotoxic” value was 22.5%.
Same read-out and setting: the figure for `Oc1cc2c(cc1O)C1c3ccc(O)c(O)c3OCC1(O)C2` (stereo unspecified) is 6.28%.
Regarding `COc1cc(C(C)C)c(Oc2cnc(NC(CO)CO)nc2N)cc1I`, the Potency was 1.08 µM (active).
Consider `CN(C)c1ccc2cc(C(=O)N[C@@H](CCCN=C(N)CCl)C(=O)NCc3ccccc3)ccc2c1`, for which the Potency is 21.5 µM (active).
Consider `Cc1ccccc1C(=O)Nc1ccc(C(=O)N2CCCC(O)c3cc(Cl)ccc32)c(C)c1` (stereo unspecified), for which the “activity change, negative = cytotoxic” value is -17.3%.
